RBX1-CUL1 inh: blocks human RBX1-Cullin-1 di-ubiquitin formation; 140,000 compounds, 0.6% hits; P62877+Q13616; inhibition, % at 10 µM; in vitro K48 di-Ub FRET, acceptor:donor ratio, 45 min; AID 1347404; in the data active means inhibition above about 25%
Target sequence (P62877 whole entry, looked up): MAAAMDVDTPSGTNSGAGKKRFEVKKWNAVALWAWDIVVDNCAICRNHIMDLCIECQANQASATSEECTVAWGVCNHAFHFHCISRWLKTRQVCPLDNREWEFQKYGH
Target sequence (Q13616 whole entry, looked up): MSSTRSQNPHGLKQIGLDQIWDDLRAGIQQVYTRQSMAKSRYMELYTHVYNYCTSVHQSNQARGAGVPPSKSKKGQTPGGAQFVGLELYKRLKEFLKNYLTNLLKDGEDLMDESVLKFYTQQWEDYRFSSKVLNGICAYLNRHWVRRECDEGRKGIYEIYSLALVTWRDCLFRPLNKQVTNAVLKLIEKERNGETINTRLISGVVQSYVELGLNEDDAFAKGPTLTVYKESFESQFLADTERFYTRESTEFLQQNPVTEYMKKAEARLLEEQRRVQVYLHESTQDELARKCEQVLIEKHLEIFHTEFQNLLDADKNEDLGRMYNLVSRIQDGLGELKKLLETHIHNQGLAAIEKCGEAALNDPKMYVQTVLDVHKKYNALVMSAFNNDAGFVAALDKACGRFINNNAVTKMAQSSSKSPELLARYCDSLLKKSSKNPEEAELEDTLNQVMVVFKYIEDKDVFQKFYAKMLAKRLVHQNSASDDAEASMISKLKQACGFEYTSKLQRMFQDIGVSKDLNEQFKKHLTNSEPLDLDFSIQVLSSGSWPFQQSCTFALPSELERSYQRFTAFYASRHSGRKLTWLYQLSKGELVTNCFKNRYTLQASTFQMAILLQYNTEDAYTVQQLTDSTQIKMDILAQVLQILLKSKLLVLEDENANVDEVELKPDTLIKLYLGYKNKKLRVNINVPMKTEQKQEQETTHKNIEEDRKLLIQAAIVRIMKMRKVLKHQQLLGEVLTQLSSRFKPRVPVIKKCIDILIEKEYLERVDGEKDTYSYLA
Active calls of the source: *. The entries come from a sample that favours hits as a whole.

SMILES | RBX1-CUL1 inh
CC(=O)NCCc1nc(-c2c(C)ncc3c2CCNC3)no1 | 9
CCOC(=O)CCNC(=O)c1cn(Cc2ccccc2OC)cc(C(=O)NCCC(C)C)c1=O | -2
Cc1cc(C=C2C(=O)NC(=S)NC2=O)c(C)n1-c1cccc(C(F)(F)F)c1 | 26*
CN1CCN(C(=O)COc2c(Cl)cc(Cl)cc2Br)CC1 | -17
CCOC(=O)C1=C(c2ccccc2)OC(=N)C(C#N)C12C(=O)Nc1ccc(Br)cc12 (stereo unspecified) | 10
CC(=O)c1ccc(OP(=S)(Nc2ccccc2)Nc2ccccc2)cc1 | -2
COCCN1CCN(c2nnc3n2-c2ccc(Cl)cc2C(c2ccccc2)=NC3)CC1 | 11
CCOC(=O)C1C(c2ccccc2)=NC(=O)C2c3ccccc3CC12 (stereo unspecified) | -3
Cc1nn(C)c(C)c1/C=C1/CC2C3CCC4CC(O)CCC4(C)C3CCC2(C)C1=O (stereo unspecified) | 3
CCCCOC(=O)c1cc(-c2ccc(C=C3C(=O)NC(=O)NC3=O)o2)ccc1Cl | 98*
C[N+]12CCC(CC1)/C(=N\OC1c3ccccc3C=Cc3ccccc31)C2 | -1
COc1ccc(F)cc1C(=O)C1CCCN(Cc2csc(C(C)=O)c2)C1 (stereo unspecified) | 6
Cc1cc(/C=C2\C(=O)NC(=S)N(c3cccc(Cl)c3Cl)C2=O)c(C)n1-c1cc(C(=O)O)cc(C(=O)O)c1 | 96*
CCOC(=O)C1C(=N)Oc2c(c(=O)oc3ccccc23)C12C(=O)Nc1ccc(C)cc12 (stereo unspecified) | 5
CN(C)C(=O)Oc1ccc(OCC#N)cc1 | 12
N=C1C(Br)C(=O)NC(=O)N1Cc1ccccc1 (stereo unspecified) | 11
O=C1NC(=S)NC(=O)C12C(c1ccccc1)NC(=S)NC2c1ccccc1 (stereo unspecified) | 35*
CN1C(=O)C(=Cc2ccc(OCc3ccccc3)cc2)C(=O)N(C)C1=O | -5
CNC(=O)Oc1c(Br)cc2sc(=O)oc2c1Br | 34*
COc1ccc(Cl)cc1N1Cc2ccccc2C1=N | -8
CC(=O)Oc1ccccc1/C=C1/C(=O)C2CCN1CC2 | 7
O=C1NC(=S)NC(=O)C1=Cc1c(Cl)cccc1Cl | 3
COc1ccc(N(C)[N+](=O)[O-])cc1 | -4
CN1CCN(c2cc3c(cc2F)no[n+]3[O-])CC1 | -5
Cc1ccc(N2C(=O)/C(=C\c3ccc(-c4cccc(C(=O)O)c4)o3)C(=O)NC2=S)cc1 | 90*
SMILES | RBX1-CUL1 inh
O=C(NC(O)C(Cl)(Cl)Cl)c1ccccc1F (stereo unspecified) | -12
Cc1cc(C=C2C(=O)NC(=S)NC2=O)c(C)n1-c1ccc2c(c1)OCO2 | 52*
COc1ccc(-n2c(/C=C/c3ccc(Br)cc3)nc3ccccc3c2=O)cc1 | -3
CC(C)(C)OC(=O)C1C(=N)OC2=C(C(=O)CCC2)C12C(=O)Nc1ccc(Br)cc12 (stereo unspecified) | -1
CCOc1ccc(C2=C(C=C3C(=O)NC(=O)NC3=O)C(c3ccccc3C)c3ccccc3O2)cc1 (stereo unspecified) | 6
Cc1ccc(OCCn2c(C)c(C=C3C(=O)NC(=S)NC3=O)c3ccccc32)c(C)c1 | 6
COc1cc(C=C2C(=O)NC(=O)NC2=O)ccc1OCc1ccc(Cl)cc1 | -1
CCN1C[C@@]2(OC)C3[C@@H](OC)[C@H]4[C@@H]1[C@]3(C(OC)C[C@H]2O)C1C[C@@]2(O)C(OCc3ccccc3)C1[C@@]4(OC(C)=O)C(O)[C@@H]2OC (stereo partly specified) | 0
Cc1c(Cl)cccc1N1C(=O)/C(=C/c2cc(C)n(-c3ccc(C(=O)O)cc3)c2C)C(=O)NC1=S | 35*
CCc1ccc(C2NCc3c(F)cccc3-n3cccc32)cc1 (stereo unspecified) | 6
CN(C)C(=O)Oc1c(Br)cc(Br)c(OC(=O)N(C)C)c1Br | 9
COc1ccc(N2C(=O)/C(=C/c3cccn3-c3cccc(C(=O)O)c3)C(=O)NC2=S)c(OC)c1 | 63*
O=C1NC(=S)NC(=O)C1=Cc1ccc(O)c(O)c1 | 10
COc1cc(C=C2C(=O)NC(=S)NC2=O)ccc1OCc1ccc(F)cc1 | -5
CCCCn1c(O)c(C=C2C=CC=N2)c(=O)[nH]c1=O | 0
CN(Cc1ccccc1)C1CCCN(C(=O)Cc2[nH]nc3ccccc23)C1 (stereo unspecified) | 3
O=C1C2CSCC1CN(Cc1ccccc1)C2 | -4
CCOC(=O)c1[nH]ncc1CN1CCCC(C(=O)c2sccc2C)C1 (stereo unspecified) | -2
COC(=O)c1ccc(-n2c(C)cc(/C=C3\C(=O)NC(=S)N(c4cccc(Cl)c4Cl)C3=O)c2C)c(C)c1 | 31*
O=C(CN1CCCC1)c1ccc(O)c(O)c1 | 3
COc1ccc(-n2cccc2C=C2C(=O)NC(=O)NC2=O)cc1 | 14
Fc1cccc(Cl)c1C1N2CCCCN12 (stereo unspecified) | 9
Cc1cc2nc(N3CCC(NC(C)Cc4cccs4)CC3)nc(C)c2cc1C (stereo unspecified) | 4
O=C1NC(=S)NC(=O)C1=Cc1cn(Cc2ccc(Cl)cc2Cl)c2ccccc12 | 1
CN1C2CCC1CC(=NOC(c1ccccc1)c1ccc(Cl)cc1)C2 (stereo unspecified) | 4
CC1=CC(=C2C(=O)NC(=O)NC2=O)C=C(C)N1c1ccc(C(=O)O)cc1 | -1
O=C1NC(=S)N(c2ccccc2)C(=O)/C1=C\c1ccc(OCc2ccccc2)c(C(=O)O)c1 | 10
COc1ccc(C=C2C(=O)NC(=S)NC2=O)cc1OC(=O)c1ccccc1 | 1
CC(C)(C)N1C(=O)NC(=O)/C(=C/c2c(Cl)cccc2Cl)C1=O | 26*
COc1ccc(C(=O)C2CCCN(Cc3ccn[nH]3)C2)c(C)c1 (stereo unspecified) | -13

From PubChem BioAssay
